Compound activity deposited in PubChem by National Center for Advancing Translational Sciences (NCATS).
The list is not random: actives were taken first. Their share in the collection is about 6.9%.
Giardia kill = Giardia lamblia killing; Giardia lamblia trophozoite viability; activity change, % at 7.66 µM, hits read low; hit rate 0.15% among 340,000; in the data active = activity change below about -80%; inconclusive = between about -30% and that limit;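 note: parasites exposed to compound for two days anaerobically before the ATP read; % is set by controls: 0 for no effect and ±100 for the full control effect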
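Media and compound were dispensed first, then trophozoites at 100 cells/well; plates sat 48 hrs at 37 deg C without oxygen before ATP luminescence reagent was added and read after 15-30 min at room temperature.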
S-ASM inh = blocks human secretory acid sphingomyelinase; hit rate 0.006% among 340,000; placental ASM, HMU-PC fluorogenic substrate, 60 min; P17405; Potency, µM (highest dose often 57.5 µM), for the others: top-dose activity change, negative = inhibition, usual class: inhibitors; note: potency is the fitted concentration of half-maximal effect
Target sequence (P17405 47-631 limits assumed): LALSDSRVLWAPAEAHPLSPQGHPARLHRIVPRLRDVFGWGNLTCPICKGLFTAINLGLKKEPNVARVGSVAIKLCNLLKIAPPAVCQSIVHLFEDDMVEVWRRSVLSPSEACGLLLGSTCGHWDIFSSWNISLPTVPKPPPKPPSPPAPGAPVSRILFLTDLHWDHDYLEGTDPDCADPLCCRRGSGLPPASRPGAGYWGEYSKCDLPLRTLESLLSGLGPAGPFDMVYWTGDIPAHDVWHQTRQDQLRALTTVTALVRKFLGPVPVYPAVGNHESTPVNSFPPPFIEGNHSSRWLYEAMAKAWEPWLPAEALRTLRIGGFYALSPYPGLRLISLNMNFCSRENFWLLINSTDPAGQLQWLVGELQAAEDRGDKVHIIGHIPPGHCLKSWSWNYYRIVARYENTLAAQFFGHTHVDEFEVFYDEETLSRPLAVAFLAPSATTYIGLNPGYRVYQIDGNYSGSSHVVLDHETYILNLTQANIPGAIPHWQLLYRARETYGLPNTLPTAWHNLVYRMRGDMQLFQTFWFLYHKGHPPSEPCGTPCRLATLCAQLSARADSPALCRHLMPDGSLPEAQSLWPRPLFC
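Fluorescence read-out (Ex 386 nm, Em 447 nm) after stopping the reaction at pH 10. Enzyme: ASM from human placenta; substrate HMU-PC0, 9 uM final; 60 min, 37 °C. Compound preincubation 10 min, ambient temperature.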
KB-3-1 cytotox = KB-3-1 parental cell cytotoxicity; KB-3-1 viability, CellTiter-Glo ATP luminescence, 72 h; AID 1347075; hit rate 1.4% among 400,000; Potency, µM (doses to about 46.1 µM), hits mostly cytotoxic; note: potency is the fitted concentration of half-maximal effect; % is set by controls: 0 for no effect and ±100 for the full control effect; nearly all actives have a fitted effect of over 60% in size
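Here the drug-naive KB-3-1 line serves as comparator for MDR sub-line selectivity; cells received compound titrations, 72 h at 37 °C, then CellTiter-Glo readout.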
SW480 rereplic = induces DNA re-replication in SW480 colon adenocarcinoma cells | SW480 DNA re-replication, Hoechst DNA content imaging, 48 h | Potency, µM (titrated, usually from 46.1 µM), without a hit: at the highest dose re-replication activation, usual class: activators | hit rate 1.8% among 340,000 | AID 624297; note: potency is the fitted concentration of half-maximal effect; % of control where 0% means no effect; nearly all actives have a fitted effect of over 55% in size
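First, 250 cells per well were seeded. Next, compound or vehicle (23 nL) was pinned in, plates sat 48 hr at 37 C. Finally Hoechst was added for 40 min before fluorescence scanning.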
KB-V1 cytotox = kills drug-selected multidrug resistant KB-V1 cells; hit rate 3.4% among 400,000; KB-V1 MDR cells viability, CellTiter-Glo, 72 h; AID 1347076; Potency, µM (doses to about 46.1 µM), usual class: cytotoxic; note: potency is the fitted concentration of half-maximal effect; % is set by controls: 0 for no effect and ±100 for the full control effect; nearly all actives have a fitted effect of over 60% in size
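Following 72 h at 37 degrees C with compound, KB-V1 cell viability was read by CellTiter-Glo luminescence, medium being phenol-red-free DMEM plus 10% FBS; concentration-response parameters came from normalized, curve-fitted qHTS data.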
MCF10A rerep = inducers of DNA re-replication in MCF 10A breast cells | MCF 10A DNA re-replication, Hoechst nuclear intensity, 48 h | Potency, µM (top dose mostly 46.1 µM), for inactives: top-dose activity, positive = re-replication, actives largely listed as activators | hit rate 2.9% among 350,000; note: potency is the fitted concentration of half-maximal effect; % of control where 0% means no effect; nearly all actives have a fitted effect of over 50% in size
Active calls of the source: *; i = inactive; ? = inconclusive; nt = not tested or not shown; [ ] = dose if it differs, or a comment. Unless noted, calls come from the whole dose curve; as a rule, active = well fitted curve in the direction sought with a large enough effect; inconclusive = small, poorly fitted or top-dose-only effect, or another doubt; inactive = no such curve, though single readings can be large; an effect the other way counts as inactive or inconclusive.

SMILES	Giardia kill	S-ASM inh	KB-3-1 cytotox	SW480 rereplic	KB-V1 cytotox	MCF10A rerep
O=S(=O)(c1cccc(COc2ccc(Cl)cc2Cl)c1)N1CCOCC1	-10.1	-2.8%	?	-7.7%	?	?
CCOc1ccc(Nc2oc(-c3ccc(Cl)cc3)nc2C#N)cc1	0.9	44.4%	?	?	?	20.6µM*
Cc1c(P(=S)(c2ccccc2)c2ccccc2)[n+]2ccccc2n1CCc1ccccc1	nt	nt	13µM*	nt	i	nt
Cc1cc(C)n(CC(O)Cn2ccc3ccccc32)n1 (configuration not stated)	-4.2	6.4%	i	-15.0%	i	-3.0%
COc1ccc(NC(=O)N(Cc2cc3cc(C)ccc3[nH]c2=O)CC2CCCO2)cc1 (configuration not stated)	-10.0	-10.5%	i	?	i	?
Cc1cccc2sc(NC(=O)CCNS(=O)(=O)c3cccc4nonc34)nc12	-24.4	-7.0%	?	4.3%	23.1µM*	17.3%
COC(=O)c1cc(-c2ccc(OC)c(OC)c2)c2c(=O)[nH]c(=O)n(C)c2n1	22.2	35.2%	i	29.3%	i	6.51µM*
CCc1ccc(Nc2nnc(SCC(=O)Nc3sccc3C(N)=O)s2)cc1	-10.2	?	?	?	?	16.4µM*
Cc1cc(NC(=O)c2cc(-c3ccncc3)nc3ccccc23)ccc1Br	23.0	?	?	10.4%	8.2µM*	?
Cc1cc(C)n2ncc(C(=O)NCC(C)C)c2n1	nt	nt	i	nt	i	nt
CC(C)CNC(=O)c1c(N)n(/N=C/c2ccccn2)c2nc3ccccc3nc12	8.7	24.8%	i	?	i	18.4µM*
O=C(NCc1ccccc1)c1cccc(S(=O)(=O)NCc2ccccc2)c1	-7.3	-0.7%	i	-37.9%	16.4µM*	-9.4%
CCn1c(=O)cc(SCC(=O)NCc2ccccn2)c2ccccc21	5.3	-1.2%	i	-0.4%	i	?
Cc1nn2c(-c3cccc(NC(=O)CSc4nc5ccccc5o4)c3)nnc2c2ccccc12	1.0	-8.4%	i	-6.8%	?	10µM*
Cc1cccc(C2=NN(c3ccccc3)[C@H](CO)[C@H]2c2ccc(Cl)cc2)c1	7.4	i	?	13µM*	?	2.31µM*
Cc1ccc(CSC(Nc2ccc(F)cc2)=C(C#N)C#N)cc1	12.7	-7.5%	?	?	13µM*	13µM*
Cc1ccc(C)c(NC(=O)COc2cccc3c2CCN(Cc2ccccc2)C3=O)c1	-6.9	-7.0%	i	4.1%	i	4.3%
Cc1ccc(OCCCN2C(=O)C(=O)c3cc(C)ccc32)cc1	?	-5.1%	?	23.1µM*	i	20.6µM*
Cc1[nH]n(-c2ccccc2)c(=O)c1/C=N/NC(=O)c1cccc([N+](=O)[O-])c1	2.8	2.1%	?	3.66µM*	?	?
COc1ccc(CCNC(=O)CSc2nc3c(c(=O)n(C)c(=O)n3C)n2C(C)C)cc1OC	-13.2	0.9%	i	-3.9%	i	-2.1%
C=C(C)Cn1c(SCC(=O)Nc2ccccc2C)nc2sc3c(c2c1=O)CCCC3	nt	nt	i	nt	i	nt
CCSc1nc2ccccc2c(OCc2ccccc2Cl)c1C(=O)OC	nt	nt	i	nt	i	nt
CCc1cc2cc(C(=O)N3CCN(c4ccccc4)CC3)sc2s1	1.7	-0.5%	i	15.5%	i	14.9%
COc1ccc(OC)c(CCNC(=O)c2cc3cccc4c3n2CCS4)c1	nt	nt	i	nt	i	nt
CCN(CC)C(=O)c1oc2ccc(S(=O)(=O)N3CCCCCC3)cc2c1C	-0.5	-1.3%	i	3.4%	13µM*	29.9%
SMILES	Giardia kill	S-ASM inh	KB-3-1 cytotox	SW480 rereplic	KB-V1 cytotox	MCF10A rerep
CC(=O)Nc1cc(C(=O)NCc2ccc(C)cc2)ccc1S(=O)(=O)c1ccc(Cl)cc1	nt	nt	i	nt	i	nt
CCOC(=O)c1cnc(-n2nc(C)cc2C)nc1NNc1nc(-c2ccccc2)cc(-c2ccccc2)n1	-9.6	-3.3%	25.9µM*	?	?	?
Cc1noc(-c2ccc(-c3noc(-c4ccc(Cl)cc4)n3)cc2)n1	nt	nt	?	nt	i	nt
COc1cc(OC)c(C2=Nc3ccc(Br)cc3C(c3ccccc3)N2CC(=O)NN)cc1OC (configuration not stated)	-0.9	-2.6%	i	-9.1%	i	2.91µM*
CN1CCN(S(=O)(=O)c2ccc(Cl)cc2)CC1	2.9	1.5%	i	?	i	-0.8%
COc1ccc(-n2nc(C(=O)NCC(=O)Nc3cc(OC)c(OC)c(OC)c3)c3ccccc3c2=O)cc1Cl	2.0	-2.6%	i	5.6%	i	23.1µM*
CS(=O)(=O)N(CC(=O)N1CCCC1)c1ccc(OCc2ccccc2)cc1	10.7	0.8%	?	0.9%	14.6µM*	-1.1%
Cc1ccc(C)c(N2CCN(C(=O)CCCN3C(=S)NC(C)(C)CC3C)CC2)c1 (configuration not stated)	-6.4	1.6%	20.6µM*	-0.7%	?	7.7%
O=C(CCCc1nc2ccccc2s1)NCc1ccccc1	-7.8	6.3%	i	-5.6%	23.1µM*	1.3%
Cc1cccc(NC(=O)c2cc([N+](=O)[O-])ccc2NC2CCCCC2)c1	-4.8	-21.8%	i	65.1%	13µM*	-3.9%
CC(=O)N1c2c(cc(Br)cc2S(=O)(=O)NCc2ccccc2Cl)CC1C (configuration not stated)	nt	nt	i	nt	i	nt
CO[C@H]1CN(C)C(=O)c2cc(NS(=O)(=O)c3ccccc3)ccc2OC[C@@H](C)N(Cc2ccccn2)C[C@@H]1C	nt	nt	i	nt	i	nt
O=C(CSCc1ccc(F)cc1)N1CCN(c2ccccc2)CC1	5.7	-3.1%	i	7.1%	?	10.0%
Nc1cccc2c1C(=O)N(C(=O)/C=C/c1cccc(Br)c1)C2=O	36.4	105.3%	i	?	?	20.6µM*
COc1ccccc1N1CCN(C(=O)c2cc3c(C)nc4ccccc4c3o2)CC1	9.4	-6.7%	?	-0.5%	?	22.1%
CC(=O)Nc1sc2c(c1C#N)CC(C)(C)NC2(C)C	0.2	-0.1%	i	-2.0%	i	-185.4%[0.0737 µM]
O=C(N/N=C/c1ccc2c(c1)OCO2)c1cccc2ccccc12	-5.9	0.8%	?	103.0%	?	16.4µM*
COc1ccc(OC)c(NC(=O)CN2C(=O)CC(C)Sc3ccccc32)c1 (configuration not stated)	nt	nt	i	nt	?	nt
Cc1ccc(C(C[N+](=O)[O-])Sc2ccc(N)cc2)cc1 (configuration not stated)	-5.3	-2.6%	i	?	?	7.31µM*
